Bioassay records (PubChem BioAssay)
A selection: hits, their analogues and other compounds. The true share with any hit is near 10%.
Six1-Eya2 inh – inhibitors of human Six1/Eya2 interaction; Q15475+O00167; AlphaScreen GST-Six1/His-Eya2 binding, biochemical; active compounds read low; activity change, % (no concentration beside the values); 360,000 compounds, 0.56% hits; in the data active means activity change below about -65%; inconclusive means mostly about -30% to -63%; further: on the % scale 0 is the no-effect control and ±100 the full control effect
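GST-Six1 + His-Eya2 (5X stock: 250/500 nM); Tris pH 8.0, 300 mM NaCl, 0.05% BSA, 0.02% Tween 20; GSH donor/Ni acceptor beads; 1 h 37 °C dark; AlphaScreen readout.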
G9a block – G9a (human) methyltransferase inhibition; Q96KQ7; G9a H3K9 monomethylation, AlphaScreen, 2 h; Potency, µM (highest dose often 102 µM), inactives show at the highest dose activity, negative = inhibition, usual class: inhibitors; 350,000 compounds, 8.8% hits; further: potency means the concentration at half of the fitted maximal effect; on the % scale 0 is the no-effect control and ±100 the full control effect; nearly all actives have a fitted effect of over 75% in size
Target sequence (Q96KQ7 913-1193 limits assumed): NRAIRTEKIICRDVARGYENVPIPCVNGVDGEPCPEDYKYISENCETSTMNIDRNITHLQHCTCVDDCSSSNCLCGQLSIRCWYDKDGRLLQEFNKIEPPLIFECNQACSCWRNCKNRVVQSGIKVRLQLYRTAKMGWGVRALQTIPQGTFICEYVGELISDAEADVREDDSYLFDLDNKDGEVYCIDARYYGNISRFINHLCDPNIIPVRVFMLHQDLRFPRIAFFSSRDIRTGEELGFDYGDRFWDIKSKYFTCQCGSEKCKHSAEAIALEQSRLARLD
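Methyltransferase reactions run at room temperature for 2 h (20 nM enzyme, 500 nM biotin-H3K9 peptide, 20 uM SAM) after a 15 min compound preincubation; product detected by AlphaScreen beads and anti-H3K9me1 antibody.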
JMJD2A Tudor inh – inhibitors of human JMJD2A Tudor domain | 390,000 compounds, 4.4% hits | AlphaScreen JMJD2A-Tudor / H3K4me3 peptide binding | Potency, µM (series often up to 114 µM), for inactives: top-dose activity change, negative = inhibition, usual class: inhibitors | AID 504339 | O75164; further: potency means the concentration at half of the fitted maximal effect; on the % scale 0 is the no-effect control and ±100 the full control effect; nearly all actives have a fitted effect of over 50% in size
HP1b chromo inh – blocks HP1-beta chromodomain binding to methylated histone tails; AlphaScreen HP1-beta / biotin-H3K9me3 peptide binding; Potency, µM (titrated, usually from 114 µM), for inactives: at the highest dose activity change, negative = inhibition, most hits filed as inhibitors; 390,000 compounds, 0.56% hits; further: potency means the concentration at half of the fitted maximal effect; nearly all actives have a fitted effect of over 70% in size
Target sequence (P83916 whole entry, looked up): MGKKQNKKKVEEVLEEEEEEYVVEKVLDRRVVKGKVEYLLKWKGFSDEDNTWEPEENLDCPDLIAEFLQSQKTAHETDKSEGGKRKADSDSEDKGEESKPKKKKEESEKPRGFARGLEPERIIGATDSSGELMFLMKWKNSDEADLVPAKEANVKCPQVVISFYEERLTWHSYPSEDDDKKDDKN
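HP1-beta protein (50 nM final) preincubated 30 min at room temperature with biotinylated H3(1-18)K9me3 peptide (50 nM) in PBS pH 7.4, 0.01% Tween-20, then compound added for 30 min. AlphaScreen streptavidin donor/nickel chelate acceptor beads (10 ug/mL final), 30 min dark, luminescence read.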
BAZ2B inh – inhibitors of human BAZ2B bromodomain | 360,000 compounds, 4.4% hits | Q9UIF8 | Potency, µM (titrated, usually from 114 µM), without a hit: at the top dose activity change, negative = inhibition, hits mostly inhibitors | AlphaScreen BAZ2B-H3K14Ac peptide displacement; further: potency means the concentration at half of the fitted maximal effect; on the % scale 0 is the no-effect control and ±100 the full control effect; nearly all actives have a fitted effect of over 60% in size
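Protein-peptide AlphaScreen: BAZ2B 50 nM, b-H3K14Ac 50 nM, 1x PBS pH 7.4 + 0.01% Tween-20. Preincubation 30 min RT; cpd 30 min RT (top 110 uM); beads 20 min RT, light-protected.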
CtBP-E1A blk – blocks the CtBP interaction with E1A | AlphaScreen GST-E1A/His-CtBP binding, 1536-well; active compounds read low | activity change, % (concentration not given with the values) | 340,000 compounds, 0.49% hits | AID 651724; in the data active means activity change below about -65%; inconclusive means mostly about -30% to -63%; further: on the % scale 0 is the no-effect control and ±100 the full control effect
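In 5 uL wells, 23 nL compound meets equimolar GST-E1A and His-CtBP (5X stock 125 nM each) for 2 h, 37 °C. Beads (5X, 50 ug/mL) then 1 h, 37 °C, dark.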
Active calls of the source: *; ? = inconclusive; . = no result shown; ! = a repeat was not active; [ ] = remark or other dose. Unless noted, the call rests on the fitted dose curve; in most records, active means well fitted inhibition curve with a large enough effect; inconclusive means small, poorly fitted or top-dose-only effect; inactive means no such curve, though single readings can be large or run the other way.

SMILES | Six1-Eya2 inh | G9a block | JMJD2A Tudor inh | HP1b chromo inh | BAZ2B inh | CtBP-E1A blk
O=C(Nc1ccc(N2CCN(C(=O)c3ccccc3)CC2)cc1)c1ccc(Br)o1 | -20.0 | 31.6µM* | -27.6% | -2.4% | ? | -6.6
CCOc1ccccc1NC(=O)c1csc(C)c1C | 4.2 | 35.5µM* | 47.9% | 91.0% | 20.5% | 14.9
O=C(COCc1cc(-c2ccc3c(c2)OCO3)on1)Nc1cc(C(F)(F)F)ccc1Cl | . | 32.6%[59 µM] | 9.6% | 41.2% | 11.1% | .
CCOc1cnc(-c2c(-c3c(Cl)cccc3Cl)noc2C)o1 | -4.0 | 44.7µM* | 57.0% | 44.7µM* | 44.7µM* | -15.8
COc1cc2c(cc1N)-c1ccc(N)cc1C2 | -17.2 | . | 14.1µM* | ? | . | 2.7
CCN(CC)c1ccc2nc3ccccc3[n+](CC)c2c1 | -66.8* | 14.1µM* | ? | ? | 39.8µM* | -74.8*
C=CCn1c(SCCOC)nc2c1c(=O)[nH]c(=O)n2C | 3.4 | 39.8µM* | -11.3% | 0.7% | -3.5% | 2.1
N#CC1=C(N)NC(SCC(=O)c2ccccc2)=C(C#N)C12CCCC2 | -9.6 | 50.1µM* | ? | 2.5% | ? | -13.6
Cc1cc(C)c(C)c(OCCNCc2ccccc2)c1 | 1.2 | 11.2µM* | 3.55µM* | -7.6% | 20µM* | 3.3
O=C(C[C@H]1CC[C@@H](NS(=O)(=O)c2ccccc2)[C@@H](CO)O1)NCc1ccc(Cl)c(Cl)c1 | 7.8 | . | . | . | . | 5.2
COc1ccccc1CN(Cc1cc2cc3c(cc2[nH]c1=O)OCCO3)Cc1nnnn1Cc1ccco1 | 0.0 | ? | 35.5µM* | -25.2% | ? | 41.5
c1ccc(-n2cnc3cc(NCc4ccco4)ccc32)cc1 | -13.3 | 11.2µM* | 79.4µM* | ? | ? | 3.6
CN(CCc1ccc(Cl)c(Cl)c1)CC(O)COc1ccc(NS(C)(=O)=O)cc1 (centres undefined) | . | -0.1%[59 µM] | . | . | . | .
CCOC(=O)C1(C)C=C(Nc2ccc(C(=O)O)cc2)C(=O)N1c1ccc(C(=O)O)cc1 (centres undefined) | . | -39.2%[59 µM] | -14.9% | 26.4% | -1.0% | .
COc1ccc(Cl)cc1NC(=O)CSC1=Nc2ccccc2C2=NC(CC(=O)NC3CCCCC3)C(=O)N12 (centres undefined) | . | 4.7%[59 µM] | -16.1% | 26.2% | -12.5% | .
Cc1cccc(C(=O)c2c(N)sc3c2CCC(C)C3)c1 (centres undefined) | -10.6 | 44.7µM* | ? | ? | 1.1% | 0.7
O=C(Oc1ccc(Br)cc1C(=S)N1CCOCC1)c1ccc(F)cc1 | -17.7 | . | -35.9% | -36.1% | ? | -16.6
COc1ccccc1N(CC(=O)NCc1ccc2c(c1)OCO2)C(=O)CCC(=O)Nc1nccs1 | -0.2 | 15.9%[59 µM] | -17.2% | 16.4% | -9.7% | -4.3
c1ccc(C2=Nc3c(ccc4ccccc34)C(c3ccncc3)=NN2)cc1 | -27.3 | . | 35.5µM* | ? | 35.5µM* | -6.3
Cc1nc2c(o1)CCc1ccccc1C2N1CCN(C)CC1 (centres undefined) | 18.6 | 5.8%[59 µM] | 89.1µM*! | 7.1% | -36.4% | -11.4
Cc1cc(C(=O)CSc2nnc(N)s2)c(C)n1C1CC1 | -10.7 | 50.1µM* | -19.2% | 21.6% | -11.0% | -0.7
COC(=O)c1sccc1S(=O)(=O)Nc1ccc(N2CCCCC2)cc1 | ? | . | ? | ? | 35.5µM* | -25.9
CC(Sc1nc2c(cc1C#N)CCCCC2)C(=O)O (centres undefined) | 6.3 | -8.4% | -1.4% | 46.1% | -21.8% | -9.1
CCCN1CCN(CC(=O)Nc2nnc(C)s2)CC1 | 8.3 | . | -9.0% | 12.5% | -28.7% | .
CC(C)C(=O)N(c1ccc2oc(=O)sc2c1)S(=O)(=O)c1cccs1 | -21.5 | 35.5µM* | -25.7% | 26.7% | -36.2% | -0.6
SMILES | Six1-Eya2 inh | G9a block | JMJD2A Tudor inh | HP1b chromo inh | BAZ2B inh | CtBP-E1A blk
COc1cc(C)ccc1OCCSc1nc(-c2cccc(C)c2)nc2cc(=O)[nH]n12 | . | 31.0%[59 µM] | -19.8% | 26.0% | -10.5% | .
COc1ccc(S(=O)NC2CCCCC2)c(OC)c1C (centres undefined) | 6.8 | 31.6µM* | ? | 56.2% | 1.1% | 8.4
COc1cccc(C(=O)Nc2nnc(SCC(=O)Nc3ccc(NC(C)=O)cc3)s2)c1 | -20.2 | ? | -5.1% | 39.5% | -11.7% | -18.4
COc1ccccc1OCC(=O)Nc1ccc(S(=O)(=O)N2CCOCC2)cc1 | -4.9 | 79.4µM* | -24.4% | -11.8% | -2.9% | 1.6
COc1ccccc1OCc1nc(C#N)c(NCCCn2ccnc2)o1 | -1.5 | ? | -24.1% | 43.7% | ? | -3.8
CCOc1cccc(C2C(C(=O)c3ccc(C)o3)=C(O)C(=O)N2CCCn2ccnc2)c1 (centres undefined) | -10.8 | 0.0%[0.501 µM] | ? | -5.0% | ? | 4.1
COc1ccc(CN2CCN(C(=O)c3cccs3)CC2)cc1Br | -12.7 | 35.5µM* | 35.5µM* | ? | 50.1µM* | -8.4
C[C@H](CO)N1C[C@H](C)[C@@H](CN(C)C(=O)NC2CCCC2)Oc2cc(Br)ccc2S1(=O)=O | 4.1 | . | . | . | . | -9.7
O=C(Nc1nnc(Cc2ccc(Cl)cc2)s1)C1CCN(C(=O)c2ccco2)CC1 | . | . | -29.1% | -2.8% | . | .
CC(=O)Nc1ccc(S(=O)(=O)N2CCN3CCCC3C2)cc1 (centres undefined) | -2.2 | 79.4µM* | -0.7% | 30.4% | -9.4% | .
CCN=C1NN=C(c2cc(C)n(CCc3ccccc3)c2C)CS1 | 5.5 | ? | 56.2µM* | ? | -38.3% | -8.6
Cc1nc(COC(=O)c2cc(O)c3ccccc3c2O)cs1 | -1.4 | 3.16µM* | -8.1%[11.4 µM] | ? | . | 1.2
COc1ccc(C(=O)N/C(=C\c2cn(C)c3ccccc23)C(=O)N2CCN(C)CC2)cc1 | -1.4 | 44.7µM* | -29.8% | 41.3% | -38.4% | 0.7
COc1cc(/C=N\N=C2/SC(CC(=O)O)C(=O)N2c2ccc(O)cc2)ccc1O (centres undefined) | 4.6 | -5.0% | -9.6% | 6.1% | 11.8% | 5.5
COc1cc(/C=N/N2CCN(Cc3ccc(Cl)cc3)CC2)cc(Br)c1O | -25.3 | 2.1%[0.501 µM] | 44.7µM* | -21.0% | 50.1µM* | .
COc1cc(C2CC(=O)Oc3ccc(O)cc32)cc(OC)c1OC (centres undefined) | . | 15.8µM* | . | . | . | .
Cc1cccc(OCC(=O)Nc2c(C(=O)N3CCN(c4ccccc4F)CC3)oc3ccccc23)c1 | . | ? | -30.5% | 20.8% | -29.0% | .
